Test in all cases: NCI-60 one-dose screen, 48 h (100 = growth as untreated, 0 = no growth, -100 = all killed)
One assay concerns SR leukemia. The conditions noted are these: 10 µM unless noted.
The next assay concerns RPMI-8226 leukemia. As to conditions: 10 µM unless noted.
The next assay deals with OVCAR-8 ovarian. As to conditions: 10 µM unless noted.
Another assay deals with OVCAR-5 ovarian. As to conditions: 10 µM unless noted.
The next assay relates to OVCAR-4 ovarian. As to conditions: 10 µM unless noted.
For another assay, the system named is SK-OV-3 ovarian. The conditions noted are these: 10 µM unless noted.
The subject of another assay is OVCAR-3 ovarian. As to conditions: 10 µM unless noted.
For the next assay, the system named is HS 578T breast. As to conditions: 10 µM.
A further assay has as its system NCI/ADR-RES ovarian. As to conditions: 10 µM unless noted.
The subject of a further assay is T-47D breast. The conditions noted are these: 10 µM unless noted.
For another assay, the system named is BT-549 breast. The conditions noted are these: 10 µM unless noted.
The test system of another assay is MDA-MB-435 melanoma. The conditions noted are these: 10 µM unless noted.
The next assay deals with SW-620 colon. As to conditions: 10 µM unless noted.
A further assay deals with MCF7 breast. The conditions noted are these: 10 µM unless noted.
The subject of another assay is HCC-2998 colon. As to conditions: 10 µM.
The subject of a further assay is KM12 colon. As to conditions: 10 µM unless noted.
The next assay relates to HCT-116 colon. The conditions noted are these: 10 µM unless noted.
The subject of another assay is IGROV1 ovarian. As to conditions: 10 µM unless noted.

SMILES strings stand for the structures. The panel holds about 83,000 compounds, 20% with a hit somewhere; the sample as a whole holds those more often.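 Each cell line was grown in a 96-well plate and treated with one concentration of compound for 48 hours. Values below 10 were considered active.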 A number with no mark means an inactive call. Active and inactive are the calls of the source.

On to `CC[n+]1c(/C=C/C=C2\N(C)c3ccccc3C2(C)C)sc2ccccc21`, for which the growth with SR leukemia was -5.33% (active); with RPMI-8226 leukemia it was -31% (active); in the assay with OVCAR-8 ovarian, 12.8%; in the assay on OVCAR-5 ovarian it was 27.4%; in the assay on OVCAR-4 ovarian, 19.9%; in the assay on SK-OV-3 ovarian, -12.3% (active). The growth with OVCAR-3 ovarian is 8.88% (active); in the assay on HS 578T breast, 39.8%; in the assay on NCI/ADR-RES ovarian it was 30.4%; in the assay with T-47D breast, 4.61% (active); in the assay on BT-549 breast, -2.69% (active); with MDA-MB-435 melanoma, 4.07% (active). Moreover, the growth with SW-620 colon was 17%; in the assay on MCF7 breast it was -26.9% (active); in the assay on HCC-2998 colon, 32.2%; in the assay with KM12 colon, 3.17% (active).
`CCCCCCCC(=O)SCC/C=C/[C@@H]1CC(=O)NCc2nc(co2)C2=N[C@@](C)(CS2)C(=O)N[C@@H](C(C)C)C(=O)O1`: the growth is 10.7% with SR leukemia; 3.09% (active) in the assay on RPMI-8226 leukemia; 0.95% (active) in the assay with OVCAR-8 ovarian; -5.93% (active) in the assay with OVCAR-5 ovarian; 12.2% in the assay with OVCAR-4 ovarian; -12.7% (active) with SK-OV-3 ovarian. For the same molecule, the growth with OVCAR-3 ovarian was -45.6% (active); with HS 578T breast, 4.63% (active); in the assay with NCI/ADR-RES ovarian it was 5.57% (active); in the assay with T-47D breast, -5.12% (active); in the assay with BT-549 breast, 13.2%; in the assay with MDA-MB-435 melanoma it was -31.8% (active). In addition, the growth is -29.2% (active) in the assay on SW-620 colon; 14.9% in the assay on MCF7 breast; -63.2% (active) in the assay on HCT-116 colon; -68.8% (active) in the assay on HCC-2998 colon; 1.36% (active) with KM12 colon.
Consider `CN1CCC(CNc2ccc3ncc(-c4cccc(OC(F)(F)F)c4)n3n2)CC1`, for which the growth in the assay with SR leukemia is -19.4% (active); with RPMI-8226 leukemia, -45.3% (active); in the assay on OVCAR-8 ovarian it was 0.791% (active); with OVCAR-5 ovarian it was -32.8% (active); in the assay on OVCAR-4 ovarian, -1.72% (active); in the assay on SK-OV-3 ovarian, -1.52% (active). Moreover, the growth with OVCAR-3 ovarian was -26.6% (active); in the assay on NCI/ADR-RES ovarian, -4.75% (active); with T-47D breast, -79.5% (active); with BT-549 breast, -0.185% (active); in the assay with MDA-MB-435 melanoma, -95.8% (active); in the assay with SW-620 colon, -61.9% (active). Further, the growth with MCF7 breast was -49.5% (active); with HCT-116 colon, -75.1% (active); in the assay on HCC-2998 colon it was -84.4% (active); in the assay with KM12 colon, -1.37% (active).
`COc1cc(C2CC(c3ccc(Cl)cc3)=NN2c2ccc(Cl)cc2)cc(OC)c1OC` (configuration not stated): the growth was 98.7% in the assay with SR leukemia; 83.3% in the assay on RPMI-8226 leukemia; 101% with OVCAR-8 ovarian; 88.1% in the assay with OVCAR-5 ovarian; 83.2% with OVCAR-4 ovarian; 98.2% in the assay on SK-OV-3 ovarian. The growth with IGROV1 ovarian was 94.8%; with HS 578T breast, 84%; with NCI/ADR-RES ovarian, 95.6%; in the assay with T-47D breast, 86.1%; in the assay with MDA-MB-435 melanoma, 93.3%; in the assay with MCF7 breast, 89.5%. Moreover, the growth in the assay with HCT-116 colon was 93.6%; with KM12 colon, 96.5%.
With `CC(=O)OC1Oc2ccccc2-c2oc(=O)c(-c3cc4ccc(N(C)C)cc4oc3=O)cc21` (configuration not stated), the growth in the assay with SR leukemia is -19.9% (active); with RPMI-8226 leukemia it was -20.5% (active); with OVCAR-8 ovarian, 37.1%; in the assay on OVCAR-5 ovarian, 26.3%; in the assay with OVCAR-4 ovarian it was 39.1%; with SK-OV-3 ovarian, 48.1%. Besides, the growth in the assay on OVCAR-3 ovarian was 43%; with HS 578T breast, -3.16% (active); in the assay on NCI/ADR-RES ovarian, 38.9%; with T-47D breast, -4.17% (active); with BT-549 breast, 15.9%; in the assay on MDA-MB-435 melanoma it was 44.5%. Besides, the growth in the assay with SW-620 colon is 61.7%; in the assay on MCF7 breast it was 68.5%; with HCT-116 colon, 20.7%; with KM12 colon, 71.8%.
`Cn1c(=O)c(F)c(Nc2ccc(I)cc2F)c2c(=O)n(C[C@@H](O)CO)cnc21`: the growth in the assay on SR leukemia is 52.4%; in the assay on RPMI-8226 leukemia, 61.2%; in the assay with OVCAR-8 ovarian, 43.9%; in the assay with OVCAR-5 ovarian it was 6.95% (active); with OVCAR-4 ovarian, 55.8%; in the assay on SK-OV-3 ovarian it was 44.8%. Moreover, the growth in the assay with IGROV1 ovarian was 10.5%; with OVCAR-3 ovarian it was 86.9%; with NCI/ADR-RES ovarian it was 60.6%; in the assay with T-47D breast, 63.7%; in the assay with MDA-MB-435 melanoma, 44.3%; in the assay with SW-620 colon, 21.6%. Also, the growth in the assay on MCF7 breast was 83.8%; in the assay with HCC-2998 colon, -37.7% (active); with KM12 colon it was 19.9%.
On to `COc1cc(NCCCN)c2ncccc2c1`, for which the growth is 68.5% in the assay on SR leukemia; 38.5% in the assay on RPMI-8226 leukemia; 82.1% in the assay with OVCAR-8 ovarian; 93.2% with OVCAR-5 ovarian; 84.1% in the assay on OVCAR-4 ovarian; 89.1% with SK-OV-3 ovarian. Moreover, the growth in the assay on OVCAR-3 ovarian was 93.3%; with HS 578T breast it was 92.2%; with NCI/ADR-RES ovarian it was 85.7%; in the assay with T-47D breast it was 91.9%; with BT-549 breast, 74.9%; with MDA-MB-435 melanoma, 83.8%. Moreover, the growth was 79.1% in the assay with SW-620 colon; 90.1% with MCF7 breast; 60.4% in the assay with HCT-116 colon; 83.5% with HCC-2998 colon; 68.2% in the assay with KM12 colon.
As for `COc1ccc(C(=O)c2cc(OC)c(OC)c(OC)c2)cc1/C=C/C(=O)c1ccc(F)cc1`, the growth with SR leukemia was 3.26% (active); with RPMI-8226 leukemia, 23.3%; with OVCAR-8 ovarian, 53.3%; in the assay on OVCAR-5 ovarian it was 1.82% (active); in the assay on OVCAR-4 ovarian, 77.8%; in the assay with SK-OV-3 ovarian, 93.5%. Besides, the growth in the assay with OVCAR-3 ovarian is 61.4%; in the assay on HS 578T breast, 98%; with NCI/ADR-RES ovarian, 31.1%; in the assay on T-47D breast, 67.3%; with BT-549 breast, 81.2%; in the assay on MDA-MB-435 melanoma it was 60.5%. In addition, the growth with MCF7 breast was 19.6%; in the assay with HCT-116 colon, 1.33% (active); in the assay on HCC-2998 colon it was 97.1%; with KM12 colon, 39.8%.
On to `COc1cc2c(cc1OCCCCCN1CCN(c3ncnc4ccccc34)CC1)N=CC1CCCN1C2=O` (configuration not stated), for which the growth was 0.841% (active) in the assay on SR leukemia; -35.6% (active) with RPMI-8226 leukemia; 1.28% (active) in the assay with OVCAR-8 ovarian; 23.8% in the assay on OVCAR-5 ovarian; -3.06% (active) in the assay with OVCAR-4 ovarian; 19.5% with SK-OV-3 ovarian. Also, the growth was -38.4% (active) with IGROV1 ovarian; 1.46% (active) with OVCAR-3 ovarian; 12.8% with NCI/ADR-RES ovarian; 10.6% in the assay with T-47D breast; -72.1% (active) in the assay with MDA-MB-435 melanoma; -1.54% (active) with SW-620 colon. Besides, the figures for the growth in the assay with MCF7 breast, in the assay on HCT-116 colon and with KM12 colon were 12.1%, 4.44% (active) and -16.1% (active), respectively.

Source of the values: PubChem BioAssay (NCI).
